# Unmarked numbers belong to inactive results. Calls of active or inactive are those of the source. The call rests on the fitted dose curve; in most records, active means well fitted activation curve with a large enough effect in the repeat runs; inconclusive means weak or mixed curves; inactive means flat fitted curve, though single readings scatter.
# Molecular target: KiSS-1 receptor (Homo sapiens) (UniProt Q969F8)
# Assay: Human kisspeptin (KISS1R) small molecule agonists, calcium flux assay in KISS1R-HEK293 cells (AID 1920064)
# Settings: KISS1R-HEK293, calcium flux fluorescence, agonist; series mostly up to 76.8 µM; activation: at the top concentration
# From the text: National Center for Advancing Translational Sciences [NCATS]
# Division of Preclinical Innovation [DPI]
# U.S. Environmental Protection Agency [EPA]
# National Institutes of Environmental Health Sciences [NIEHS]
# National Toxicology Program [NTP]
# U.S. Food and Drug Administration [FDA]
# Kisspeptin and its receptor KISS1R play key roles in mammalian reproduction due to their involvement in the onset of puberty and control of the hypothalamic-pituitary-gonadal axis such as regulates GnRH release from the hypothalamus. The kisspeptin/KISS1R system also plays a direct role in peripheral organs (including the ovary, testis, uterus, and placenta) and is implicated in reproductive diseases such as miscarriage and polycystic ovary syndrome (PCOS). Abnormal KISS1R activity is associated with abnormal puberty, infertility, endometriosis, and hormone-dependent tumors. The KISS1 receptor (KISS1R, also called GPR54), a G-protein-coupled receptor (GPCR), acts (through phospholipase C) to increase intracellular inositol trisphosphate and then release intracellular calcium stores. Cell-based KISS1R-HEK293 assay is using HEK293 cells that have been genetically engineered to express the human KISS1R, which activity can be measured by calcium signaling. A compound/drug can activate (agonist) KISS1R that can be monitored by levels of intracellular calcium.
# KISS1R-HEK293 cells developed by Codex Corp contain human KISS1R gene, which was stably integrated into HEK 293 cells. The compound activation can be detected by fluorescence intensity via calcium flux assay. This cell line has been used to screen the Tox21 10K compound library to identify agonists of KISS1R.
# KISS1R-Hek293 cells were dispensed at 1500 cells/4uL/well in 1536-well black wall/clear bottom plates using a multidrop dispenser. After the assay plates were incubated at a 37 C/5% CO2 incubator for 18 hours, 4 microL of Calcium Dye Solution was added to each well. The plates were incubated at 37 C for 1 hour. And then 23 nL of compounds dissolved in DMSO, positive controls, or DMSO only was transferred to the assay plate by a pin tool station. The fluorescence intensity in the plates was measured using FDSS 7000EX kinetic plate reader with a filter set of Ex/Em=480/540 for 3 min at 1 sec intervals. Each test compound was measured at 15 concentrations and in triplicates.
# On the % scale 0 is the no-effect control and ±100 the full control effect; potency means the concentration at half of the fitted maximal effect.
# Chain of KiSS-1 receptor (Homo sapiens) (Q969F8 whole entry, looked up): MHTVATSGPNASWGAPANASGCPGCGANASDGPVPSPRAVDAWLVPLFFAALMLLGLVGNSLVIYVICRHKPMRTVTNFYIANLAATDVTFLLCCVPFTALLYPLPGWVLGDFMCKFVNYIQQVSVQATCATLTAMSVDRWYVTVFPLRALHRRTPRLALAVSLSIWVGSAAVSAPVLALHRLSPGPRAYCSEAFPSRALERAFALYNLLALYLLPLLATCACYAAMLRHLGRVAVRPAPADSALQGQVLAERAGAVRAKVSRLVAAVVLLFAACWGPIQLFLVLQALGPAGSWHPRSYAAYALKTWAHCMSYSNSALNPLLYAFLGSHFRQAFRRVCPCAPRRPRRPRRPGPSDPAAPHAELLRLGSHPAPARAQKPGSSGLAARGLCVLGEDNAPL
SMILES,activation,Potency
CC(C)CCCCCCCOC(=O)c1ccccc1C(=O)OCCCCCCCC(C)C,-1.8%,
NC(=O)CI,-0.0863%,
CCOP(=S)(OCC)Oc1ccc(S(C)=O)cc1 (stereo not given),-3.03%,
O=[N+]([O-])c1cc(Cl)c(Cl)cc1Cl,-0.311%,
CC1(C)COP(Oc2ccccc2)OC1,-1.59%,
CN(C)[C@@H]1C(=O)C(C(N)=O)=C(O)[C@@]2(O)C(=O)C3=C(O)c4c(O)ccc(Cl)c4[C@@](C)(O)[C@H]3C[C@@H]12,-2.35%,
Cc1c(COC(=O)[C@@H]2[C@H](/C=C(\Cl)C(F)(F)F)C2(C)C)cccc1-c1ccccc1,,inactive
CCCSP(=S)(OCC)Oc1ccc(Cl)cc1Cl (stereo not given),-3.04%,
O=C(Cl)c1ccccc1F,-0.297%,
NNC(N)=O,1.81%,
c1csc(-c2ccc(-c3cccs3)s2)c1,0.359%,
O=CC(Br)(Br)Br,-1.01%,
O=C1CN=C(c2ccccc2)c2cc(Cl)ccc2N1CC1CC1,-0.946%,
Cc1c(Cl)c(=O)oc2cc(OP(=O)(OCCCl)OCCCl)ccc12,1.38% [at 35.3 µM],
Clc1ccccc1N1CCNCC1,-0.812% [at 35.3 µM],
Nc1ccc(N=Nc2ccccc2)cc1,20.8%,
O=C(O)c1cccc(Cl)c1,-0.0683%,
CCCCCC[N+](=O)[O-],1.16%,
O=C(O)[C@H](O)[C@@H](O)C(=O)O,-1.9%,
CC(C)OC(=O)C(O)(c1ccc(Cl)cc1)c1ccc(Cl)cc1,7.74%,

SMILES,activation,Potency
CCSC(=O)Cl,-2.73%,
CCCN(CCC)CCc1c[nH]c2ccccc12,0.06%,
CCOP(=S)(OCC)SC(CCl)N1C(=O)c2ccccc2C1=O (stereo not given),3.27%,
CC(C)(c1ccccc1)c1ccc(O)cc1,,inactive
CCOP(=S)(OCC)SCS(=O)(=O)C(C)(C)C,0.0586%,
O=S(=O)(c1ccc(Cl)cc1)c1ccc(Cl)cc1,3.63%,
CCOC(=O)/C=C(C)/C=C/C[C@@H](C)CCCC(C)C,-1.57%,
CCOC(=O)CBr,5.26%,
CCCCOCN(C(=O)CCl)c1c(CC)cccc1CC,2.25%,
CC[N+]1(CCOC(=O)C(O)(c2ccccc2)c2ccccc2)CCCCC1,-0.768% [at 35.3 µM],
C=C(C)C(=O)[O][Sn]([CH2]CCC)([CH2]CCC)[CH2]CCC,,11 µM (active)
CC(CC(C#N)(c1ccccc1)c1ccccc1)N(C)C (stereo not given),0.794%,
C=CC(=O)OCC(COC(=O)C=C)(COC(=O)C=C)COC(=O)C=C,4.09%,
c1ccc(C2CC2)c(OCC2=NCCN2)c1,8.06% [at 35.3 µM],
COC(=O)C(C)N(C(=O)Cc1ccccc1)c1c(C)cccc1C (stereo not given),1.9%,
O=C(NC(=O)c1c(F)cccc1F)Nc1ccc(Oc2ccc(C(F)(F)F)cc2Cl)cc1F,0.158%,
CCCN(CCC)c1c([N+](=O)[O-])cc(C(F)(F)F)cc1[N+](=O)[O-],,inactive
CC(C)(C)C(O)C(Oc1ccc(-c2ccccc2)cc1)n1cncn1 (stereo not given),0.359%,
CC#Cc1cc(C)nc(Nc2ccccc2)n1,-0.411%,
O=[Se]=O,-0.282% [at 35.3 µM],
